The campaign covered roughly 220,000 compounds. About 830 (0.38%) were called active.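 The calls were made as follows: active = compound inhibiting the enzyme by more than half at any dose during confirmatory dose-response retesting; inconclusive = strong single-dose inhibitors picked by rank but not retested; inactive = the rest.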 The list is a sample of the results. Measured potencies and affinities stand elsewhere.
Molecular target: Leucine aminopeptidase (Plasmodium falciparum (isolate 3D7)) (UniProt Q8IL11)
Sequence (Q8IL11 whole entry, looked up): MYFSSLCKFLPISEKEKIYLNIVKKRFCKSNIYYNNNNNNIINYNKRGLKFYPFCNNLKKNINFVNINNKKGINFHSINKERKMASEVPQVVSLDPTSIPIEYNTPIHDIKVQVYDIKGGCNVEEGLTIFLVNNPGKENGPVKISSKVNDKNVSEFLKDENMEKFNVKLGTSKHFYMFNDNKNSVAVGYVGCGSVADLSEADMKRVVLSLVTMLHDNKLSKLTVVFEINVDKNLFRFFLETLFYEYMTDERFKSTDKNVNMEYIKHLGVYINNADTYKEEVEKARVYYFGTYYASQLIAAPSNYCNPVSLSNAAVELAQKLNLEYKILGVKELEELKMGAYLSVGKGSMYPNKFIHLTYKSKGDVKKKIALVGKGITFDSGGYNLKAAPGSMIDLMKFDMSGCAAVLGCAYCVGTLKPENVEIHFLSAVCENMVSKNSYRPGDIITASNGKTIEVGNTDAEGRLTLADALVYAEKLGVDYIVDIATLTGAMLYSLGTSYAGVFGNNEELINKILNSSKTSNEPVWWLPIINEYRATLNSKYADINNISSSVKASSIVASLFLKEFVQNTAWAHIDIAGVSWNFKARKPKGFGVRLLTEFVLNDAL
Assay: P. falciparum M17LAP inhibitors, primary screen, biochemical, fluorogenic H-Leu-NHMec substrate, 1536-well (AID 1619);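 also: plate controls were full reaction with DMSO carrier for no effect and no enzyme background for full effect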
Conditions: recombinant M17LAP, H-Leu-NHMec fluorogenic kinetic assay; at 30 µM; hits give high values

inhibition, inactive:
NC(=O)CSc1nccn1Cc1ccc(Cl)cc1 -2.93%
CCN(c1ccc(NC(=O)COC(=O)c2cccs2)cc1)C(C)C 38.8%
O=C(COC(=O)c1cccs1)Nc1ccccc1 4.15%
CNC(=S)N1N=C(c2ccc(C)cc2)CC1c1ccc(Cl)cc1 (stereo not drawn) 5.37%
CCOc1[nH]n(-c2ccccc2)c(=O)c1C=Nc1ccc(F)cc1F 2.5%
CCOC(=O)N1CCN(C(=O)/C(=C/c2cccs2)NC(=O)c2cccs2)CC1 16.7%
O=c1c2c3c(sc2[nH]c(=S)n1Cc1ccco1)CCC3 -4.17%
CCn1c(=S)[nH]c2sc3c(c2c1=O)CCCCC3 3.46%
O=C(COC(=O)c1ccccc1OCc1ccc(Cl)cc1)NC1CC1 -0.6%
Cc1ccc(COc2ccsc2C(=O)O)cc1 -3.31%
O=C(O)c1sccc1OCc1ccccc1 -1.01%
COc1ccc(C(=O)CSc2n[nH]c(-c3ccncc3)n2)cc1[N+](=O)[O-] -7.99%
O=c1cc2c(=O)oc3cc(O)c(O)oc3c2c(O)c1O 33%
Cc1c(Br)c(=O)oc2c(Br)c(O)c(O)cc12 45.5%
Cc1ccc(C)c(NC(=O)CSc2nnc(-c3ccco3)o2)c1 1.4%
Cc1cccc(Nc2nnc(SC/C(O)=C(\C#N)c3nc4ccccc4[nH]3)s2)c1 19.5%
Cc1cccc(Nc2nnc(SC/C(O)=C(\C#N)c3nc4ccccc4[nH]3)s2)c1C -9.64%
COc1ccc(S(=O)(=O)N2CCOC2CNC(=O)C(=O)NCc2cccnc2)cc1C (stereo not drawn) 10.8%
CN(C)Cc1nc2c(c(=O)[nH]1)C(C)(C)Cc1ccccc1-2 -7.27%
CCn1c(=S)[nH]c2c(c1=O)C(C)(C)Cc1ccccc1-2 -1.93%
Cc1ccc(S(=O)(=O)c2nc(C)c3c(n2)CCC3)cc1 -1.17%
CCOC(=O)c1cnc(SCC(=O)Nc2cc(C(F)(F)F)ccc2N2CCOCC2)nc1N -15.2%
CC(=O)/C(C#N)=C1\NC(=O)C(Cc2cc(Cl)ccc2Cl)S1 (stereo not drawn) 45.6%
CC(=O)/C(C#N)=C1\NC(=O)C(Cc2ccccc2C)S1 (stereo not drawn) 23.4%
COCCCn1c(SCc2cc(=O)[nH]c3ccccc23)nnc1-c1ccco1 -2.38%
COCCSc1nnc(NC(=O)C2CC(=O)N(c3ccc(C)cc3)C2)s1 (stereo not drawn) 1.69%
CC(=O)Nc1ccc(S(=O)(=O)Oc2cccc(N3C(=O)C4CC=CCC4C3=O)c2)cc1 (stereo not drawn) 15.9%
O=C1C2CC=CCC2C(=O)N1c1cccc(OS(=O)(=O)c2ccc3ccccc3c2)c1 (stereo not drawn) 6.42%

Reference: PubChem BioAssay AID1619 (SRMLSC, 2009)
